High-throughput results as filed in PubChem.
An excerpt weighted towards active compounds, which were near 7.5% of everything screened.
NPC1 prom act: activators of NPC1 promoter | Huh7 NPC1 promoter luciferase reporter, 24 h | Potency, µM (series often up to 9.22 µM), for inactives: at the highest dose activation, actives largely listed as activators | 320,000 tested, 2.4% active | AID 485313; further: % of control where 0% means no effect; nearly all actives have a fitted effect of over 60% in size
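NPC1 promoter–luciferase Huh7 cells; 24 h compound; luminescence.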
Luc counter: Kinase-Glo luciferase inhibition (counter-screen). Kinase-Glo luciferase, ATP luminescence, 8 min. Potency, µM (titrated, usually from 38.3 µM), for inactives: at the top dose activity change, negative = inhibition, usual class: inhibitors. 200,000 tested, 0.28% active; further: on the % scale 0 is the no-effect control and ±100 the full control effect; nearly all actives have a fitted effect of over 60% in size
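Substrate mix (final 50 mM imidazole pH 7.2, 50 mM KCl, 7 mM MgCl2, 10 uM ATP, 0.01% Tween 20, 0.05% BSA) plus pin-tool compound, then Kinase-Glo detection mix; 8 min ambient, luminescence read.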
FLuc counter: firefly luciferase modulation, counter-screen for miR-21 project; P08659; purified FLuc, Km substrates, luminescence inhibition; Potency, µM (doses to about 57.5 µM), for the others: at the top dose activity change, negative = inhibition, actives largely listed as inhibitors; 360,000 tested, 6.9% active; AID 588342;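 further: plate controls were vehicle for no effect and reference inhibitor for full effect; nearly all actives have a fitted effect of over 55% in size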
Target sequence (P08659 whole entry, looked up): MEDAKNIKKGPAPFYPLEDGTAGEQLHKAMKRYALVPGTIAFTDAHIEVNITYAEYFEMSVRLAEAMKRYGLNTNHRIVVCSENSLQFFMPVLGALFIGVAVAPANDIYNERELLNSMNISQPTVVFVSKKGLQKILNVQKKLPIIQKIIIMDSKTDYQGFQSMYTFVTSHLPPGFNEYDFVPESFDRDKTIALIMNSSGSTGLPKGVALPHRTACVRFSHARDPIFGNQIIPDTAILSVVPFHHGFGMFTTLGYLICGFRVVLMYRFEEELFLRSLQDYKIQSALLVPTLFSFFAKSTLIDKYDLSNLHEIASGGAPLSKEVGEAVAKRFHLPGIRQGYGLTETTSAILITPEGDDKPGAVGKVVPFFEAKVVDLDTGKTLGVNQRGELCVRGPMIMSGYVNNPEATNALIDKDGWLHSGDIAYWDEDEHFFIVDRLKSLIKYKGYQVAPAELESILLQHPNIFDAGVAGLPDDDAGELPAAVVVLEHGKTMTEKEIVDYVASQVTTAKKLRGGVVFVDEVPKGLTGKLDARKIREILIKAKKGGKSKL
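Biochemical qHTS of compounds, final roughly 60 µM downward over six points, against 10 nM purified firefly luciferase using Km concentrations of substrates (10 uM D-luciferin, 10 uM ATP) in Tris acetate pH 7.5 buffer; luminescence output.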
ELG1 genotoxic: inducers of genotoxicity in HEK293T ELG1-luciferase cells | Potency, µM (top dose mostly 46 µM), inactives show at the highest dose activity change, positive = activation, hits mostly activators | HEK293T ELG1-luciferase reporter, luminescence, 16 h | 330,000 tested, 1.3% active; further: % of control where 0% means no effect; nearly all actives have a fitted effect of over 60% in size
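HEK293T cells expressing luciferase-tagged ELG1 were exposed to compound or DMSO vehicle for 16 hr at 37 °C and 5% CO2. Luciferase activity was then measured with ONE-Glo after 30 min at room temperature.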
SMN2 splice enh: enhancers of SMN2 splice variant expression; HEK293 SMN2-luciferase splicing reporter, luminescence, 30-36 h; Potency, µM (highest dose often 46.1 µM), for inactives: at the highest dose activity change, positive = activation, actives largely listed as activators; 210,000 tested, 2.8% active; further: % of control where 0% means no effect; nearly all actives have a fitted effect of over 55% in size
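qHTS luciferase splicing reporter: luminescence rises when SMN2 exon 7 is included in transfected HEK293 cells. Compound exposure lasted 30-36 h at 37C, with 4.5 mM final sodium butyrate as control, followed by a ONE-Glo read.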
Rab9 prom act: activators of Rab9 promoter. AID 485297. Huh7 Rab9 promoter-luciferase reporter, luminescence, 24 h. Potency, µM (top dose mostly 9.22 µM), for inactives: at the highest dose activation, negative = inhibition, actives largely listed as activators. 320,000 tested, 2.8% active; further: % of control where 0% means no effect; nearly all actives have a fitted effect of over 60% in size
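Cell-based reporter: Huh7 stable for Rab9 promoter-driven luciferase, plated in reduced-serum medium with 10% FBS at 1500 cells/well, compound-treated 24 h at 37 °C, luminescence read after 10 min reagent.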
Starred values were filed as active, the others as inactive; [ ] = remark or other dose. The call rests on the fitted dose curve; in most records, active means well fitted curve in the direction sought with a large enough effect; inconclusive means small, poorly fitted or top-dose-only effect, or another doubt; inactive means no such curve, though single readings can be large; an effect the other way counts as inactive or inconclusive. Potency means the concentration at half of the fitted maximal effect.

What do the screens show for `O=C(COc1ccc(F)cc1Br)N1CCc2ccccc21`?
NPC1 prom act: 2.8µM*; Luc counter: -9%; FLuc counter: 0.76µM*; ELG1 genotoxic: 1.6µM*; SMN2 splice enh: 11µM*; Rab9 prom act: 0.63µM*

What do the screens show for `Oc1ccccc1-c1nc(/C=C/c2ccccc2Cl)no1`?
FLuc counter: 0.19µM*; SMN2 splice enh: -2%

What do the screens show for `CC(=O)Nc1ccc(NC(=O)CSc2nnc(NC(=O)c3ccco3)s2)cc1`?
NPC1 prom act: 8%; FLuc counter: 17µM*; ELG1 genotoxic: 6%; Rab9 prom act: 16%

How did CC1=C(C(=O)Nc2ccccc2)C(c2cccs2)n2nc(SCc3ccccc3)nc2N1 (stereo not drawn) do in these assays?
FLuc counter: 1%; SMN2 splice enh: 11%

Results for COc1cc2cc(C(=O)Nc3ccccc3)c(N)nc2cc1OC ?
NPC1 prom act: 2%; Luc counter: 0%; FLuc counter: 12µM*; ELG1 genotoxic: 0%; SMN2 splice enh: -7%; Rab9 prom act: -1%

How did Nc1ccc(Oc2ccc3c(c2)C(=O)N(CC2CCCO2)C3=O)cc1 (stereo not drawn) do in these assays?
NPC1 prom act: inconclusive; FLuc counter: 9.5µM*; ELG1 genotoxic: inconclusive; Rab9 prom act: inconclusive

How did C=CCSc1nc(N)c2c(C)c(C)sc2n1 do in these assays?
NPC1 prom act: 18%; Luc counter: -2%; FLuc counter: 12µM*; ELG1 genotoxic: inconclusive; SMN2 splice enh: -5%; Rab9 prom act: 24%

Results for Cc1cc(S(=O)(=O)C(CNC(=O)COc2ccc(Cl)cc2)c2cccs2)ccc1F (stereo not drawn) ?
FLuc counter: -10%

What do the screens show for `CCCOc1ccc(C(=O)Nc2ccc(NC(=O)c3cccs3)cc2)cc1`?
NPC1 prom act: 1%; FLuc counter: -3%; ELG1 genotoxic: 5%; Rab9 prom act: 12%

What do the screens show for `COC(=O)c1sccc1NC(=O)Nc1ccc(F)cc1`?
NPC1 prom act: 1%; FLuc counter: 8.5µM*; ELG1 genotoxic: 11%; Rab9 prom act: 0%

How did COc1ccc(C(=O)Cc2nnc(C)s2)c(OC)c1 do in these assays?
NPC1 prom act: 17%; Luc counter: 0%; FLuc counter: inconclusive; ELG1 genotoxic: inconclusive; SMN2 splice enh: inconclusive; Rab9 prom act: inconclusive

Results for Cc1[nH]n(-c2ccc(F)cc2)c(=O)c1/C=N/c1sc2c(c1C#N)CCCC2 ?
NPC1 prom act: 1%; Luc counter: -25%; FLuc counter: 13µM*; ELG1 genotoxic: -5%; SMN2 splice enh: -22%; Rab9 prom act: 0%

What do the screens show for `CCCCC(CC)CNC(=O)c1ccc2c(=O)n(CCOC)c(=O)[nH]c2c1` (stereo not drawn)?
FLuc counter: -5%; SMN2 splice enh: 4µM*

What do the screens show for `COc1cccc(C(=O)n2c(SC)nc3cc4c(cc32)OCCO4)c1`?
NPC1 prom act: 17%; Luc counter: 0%; FLuc counter: 13µM*; ELG1 genotoxic: 13%; SMN2 splice enh: 12%; Rab9 prom act: 21%

How did COCc1cc(=O)n2[nH]c(C)cc2n1 do in these assays?
NPC1 prom act: -6%; Luc counter: -2%; FLuc counter: 9%; ELG1 genotoxic: -1%; SMN2 splice enh: -18%; Rab9 prom act: -10%

How did O=C1Nc2cc(C(F)(F)F)ccc2N2CCCCC12 (stereo not drawn) do in these assays?
NPC1 prom act: 2%; FLuc counter: 4%; ELG1 genotoxic: -6%; Rab9 prom act: -1%

What do the screens show for `CCCN1CCC(=O)N([C@H](CSc2ccccc2)c2ccccc2)CC1`?
NPC1 prom act: inconclusive; FLuc counter: inconclusive; ELG1 genotoxic: 14%; Rab9 prom act: inconclusive

How did COc1ccc(C(=O)CSc2nccn2C)c(OC)c1 do in these assays?
NPC1 prom act: 4µM*; FLuc counter: 13µM*; ELG1 genotoxic: inconclusive; Rab9 prom act: 3.5µM*
